# Several values for one entry are separate records, joined by “and”; a condition that tells them apart may be missing. Identical values can stand only once.
# Columns and labels:
# [1] = target: Serine/threonine-protein kinase pim-2 (Homo sapiens) (UniProt Q9P1W9); conditions: at 1 µM;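 also: each value is a mean of the inhibition measurements against the kinase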
# [2] = target: Serine/threonine-protein kinase pim-3 (Homo sapiens) (UniProt Q86V86); conditions: at 0.1 µM
# [3] = target: Serine/threonine-protein kinase pim-3 (Homo sapiens) (UniProt Q86V86); conditions: at 1 µM
# [4] = target: T1, MAP kinase-activated protein kinase 5 (Homo sapiens) (UniProt Q8IW41); conditions: at 0.1 µM
# T1 sequence (whole entry): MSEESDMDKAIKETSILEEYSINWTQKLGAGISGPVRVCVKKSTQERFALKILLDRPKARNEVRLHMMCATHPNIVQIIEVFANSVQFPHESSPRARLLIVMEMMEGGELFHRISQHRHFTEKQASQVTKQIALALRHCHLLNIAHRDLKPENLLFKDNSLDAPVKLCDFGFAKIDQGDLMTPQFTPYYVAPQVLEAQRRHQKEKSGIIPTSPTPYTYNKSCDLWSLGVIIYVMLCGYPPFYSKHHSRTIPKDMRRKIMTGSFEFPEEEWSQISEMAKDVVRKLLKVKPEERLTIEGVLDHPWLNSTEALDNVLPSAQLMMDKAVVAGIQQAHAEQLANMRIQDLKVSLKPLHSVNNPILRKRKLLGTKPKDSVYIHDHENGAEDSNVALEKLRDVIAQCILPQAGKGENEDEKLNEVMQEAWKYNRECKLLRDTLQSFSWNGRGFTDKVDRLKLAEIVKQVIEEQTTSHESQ
# [5] = target: T1, MAP kinase-activated protein kinase 5 (Homo sapiens); conditions: at 1 µM
# [6] = target: Serine/threonine-protein kinase SIK1 (Homo sapiens) (UniProt P57059); conditions: at 0.1 µM
# Sequence of Serine/threonine-protein kinase SIK1 (Homo sapiens) (P57059 whole entry): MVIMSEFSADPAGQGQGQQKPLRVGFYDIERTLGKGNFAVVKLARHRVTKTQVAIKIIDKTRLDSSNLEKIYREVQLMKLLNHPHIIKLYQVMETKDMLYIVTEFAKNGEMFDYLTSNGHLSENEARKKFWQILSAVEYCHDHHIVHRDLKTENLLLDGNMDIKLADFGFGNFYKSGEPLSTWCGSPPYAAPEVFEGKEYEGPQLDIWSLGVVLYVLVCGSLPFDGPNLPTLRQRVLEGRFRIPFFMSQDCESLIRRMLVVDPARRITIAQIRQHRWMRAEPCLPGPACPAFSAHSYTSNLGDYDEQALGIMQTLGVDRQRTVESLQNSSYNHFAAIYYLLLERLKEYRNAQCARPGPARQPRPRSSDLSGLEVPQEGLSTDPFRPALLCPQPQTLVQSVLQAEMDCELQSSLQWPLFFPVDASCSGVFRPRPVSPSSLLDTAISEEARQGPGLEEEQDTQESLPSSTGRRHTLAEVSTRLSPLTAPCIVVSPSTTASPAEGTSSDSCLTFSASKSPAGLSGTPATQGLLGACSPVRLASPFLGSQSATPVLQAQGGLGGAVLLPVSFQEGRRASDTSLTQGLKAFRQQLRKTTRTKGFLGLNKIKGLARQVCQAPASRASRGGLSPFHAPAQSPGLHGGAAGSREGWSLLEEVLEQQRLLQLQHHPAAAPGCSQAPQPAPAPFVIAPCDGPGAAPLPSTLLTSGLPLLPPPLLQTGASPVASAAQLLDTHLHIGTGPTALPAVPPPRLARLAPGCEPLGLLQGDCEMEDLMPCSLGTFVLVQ
# [7] = target: Serine/threonine-protein kinase SIK1 (Homo sapiens) (UniProt P57059); conditions: at 1 µM
# [8] = target: Serine/threonine-protein kinase SIK2 (Homo sapiens) (UniProt Q9H0K1); conditions: at 0.1 µM
# Sequence of Serine/threonine-protein kinase SIK2 (Homo sapiens) (Q9H0K1 whole entry, looked up): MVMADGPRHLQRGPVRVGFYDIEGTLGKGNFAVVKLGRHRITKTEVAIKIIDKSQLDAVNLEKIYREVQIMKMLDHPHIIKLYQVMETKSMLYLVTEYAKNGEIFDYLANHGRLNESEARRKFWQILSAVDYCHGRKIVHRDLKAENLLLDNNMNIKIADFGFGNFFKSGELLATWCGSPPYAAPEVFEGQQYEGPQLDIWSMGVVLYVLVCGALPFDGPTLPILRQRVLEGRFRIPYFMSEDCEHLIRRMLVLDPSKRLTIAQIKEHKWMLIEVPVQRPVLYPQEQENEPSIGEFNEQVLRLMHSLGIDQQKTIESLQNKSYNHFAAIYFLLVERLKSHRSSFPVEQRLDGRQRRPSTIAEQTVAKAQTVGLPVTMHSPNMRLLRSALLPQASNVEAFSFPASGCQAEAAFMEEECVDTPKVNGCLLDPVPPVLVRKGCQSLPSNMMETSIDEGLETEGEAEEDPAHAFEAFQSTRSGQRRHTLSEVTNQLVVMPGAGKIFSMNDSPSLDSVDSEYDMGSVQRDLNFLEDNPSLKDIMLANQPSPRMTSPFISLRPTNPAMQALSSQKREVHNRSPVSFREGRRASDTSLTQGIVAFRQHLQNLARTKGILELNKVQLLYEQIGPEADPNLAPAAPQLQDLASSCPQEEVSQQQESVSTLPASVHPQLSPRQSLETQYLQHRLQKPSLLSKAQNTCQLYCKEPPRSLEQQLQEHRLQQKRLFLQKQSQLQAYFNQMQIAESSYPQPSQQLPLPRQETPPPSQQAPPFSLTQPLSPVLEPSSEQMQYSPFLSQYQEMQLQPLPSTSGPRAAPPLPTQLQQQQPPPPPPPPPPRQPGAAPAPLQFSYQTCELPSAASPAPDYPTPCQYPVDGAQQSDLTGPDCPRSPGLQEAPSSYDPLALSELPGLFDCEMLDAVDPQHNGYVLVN
# [9] = target: Serine/threonine-protein kinase SIK2 (Homo sapiens) (UniProt Q9H0K1); conditions: at 1 µM
# [10] = target: T2, Serine/threonine-protein kinase TBK1 (Homo sapiens) (UniProt Q9UHD2); conditions: at 0.1 µM;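 also: values are the mean TBK1 inhibition, taken from the GSK PKIS screening data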
# T2 sequence (whole entry): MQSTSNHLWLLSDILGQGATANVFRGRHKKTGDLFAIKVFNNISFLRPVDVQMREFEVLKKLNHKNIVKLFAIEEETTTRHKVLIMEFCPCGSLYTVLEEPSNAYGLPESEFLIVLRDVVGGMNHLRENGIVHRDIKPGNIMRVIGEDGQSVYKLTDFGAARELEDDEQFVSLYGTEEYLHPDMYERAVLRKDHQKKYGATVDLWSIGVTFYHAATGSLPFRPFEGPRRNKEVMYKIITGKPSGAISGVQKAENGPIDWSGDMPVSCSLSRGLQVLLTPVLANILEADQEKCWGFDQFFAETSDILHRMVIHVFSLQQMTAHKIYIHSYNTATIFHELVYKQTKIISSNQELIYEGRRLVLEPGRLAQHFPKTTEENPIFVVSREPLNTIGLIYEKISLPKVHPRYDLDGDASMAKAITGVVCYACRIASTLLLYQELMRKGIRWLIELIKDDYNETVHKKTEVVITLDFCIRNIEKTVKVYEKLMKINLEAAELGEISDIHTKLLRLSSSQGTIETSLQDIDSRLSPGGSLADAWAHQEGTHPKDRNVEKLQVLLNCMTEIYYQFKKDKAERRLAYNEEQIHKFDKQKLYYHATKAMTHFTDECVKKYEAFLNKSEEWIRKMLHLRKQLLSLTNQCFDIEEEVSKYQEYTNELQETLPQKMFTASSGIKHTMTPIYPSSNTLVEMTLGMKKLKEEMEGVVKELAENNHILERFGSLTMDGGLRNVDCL
# Sequence of Serine/threonine-protein kinase pim-2 (Homo sapiens) (Q9P1W9 whole entry, looked up): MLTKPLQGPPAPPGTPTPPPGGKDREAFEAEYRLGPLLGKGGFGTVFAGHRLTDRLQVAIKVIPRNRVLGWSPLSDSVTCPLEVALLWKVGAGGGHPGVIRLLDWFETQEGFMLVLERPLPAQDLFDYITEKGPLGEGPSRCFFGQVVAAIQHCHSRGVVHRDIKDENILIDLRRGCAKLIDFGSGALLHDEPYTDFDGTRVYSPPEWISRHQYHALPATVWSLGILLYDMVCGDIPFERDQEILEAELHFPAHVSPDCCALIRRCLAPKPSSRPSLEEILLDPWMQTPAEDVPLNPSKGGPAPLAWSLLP
smiles,measurement,setting,value
CS(=O)(=O)Nc1ccc(-c2ccc3c(NC(=O)C4CC4)n[nH]c3c2)cc1,inhibition,[1],4%
same,inhibition,[2],0.02%
same,inhibition,[3],2.14%
same,inhibition,[4],0.66%
same,inhibition,[5],-1.55%
same,inhibition,[6],3.97%
same,inhibition,[7],5.51%
same,inhibition,[8],5.95%
same,inhibition,[9],1.37%
same,inhibition,[10],0.86%
CNC(=O)c1cncc(/C=C/c2ccccc2C)c1,inhibition,[1],1.06%
same,inhibition,[2],-0.06%
same,inhibition,[3],5.04%
same,inhibition,[4],1.79%
same,inhibition,[5],3.16%
same,inhibition,[6],10%
same,inhibition,[7],39.5%
same,inhibition,[8],9%
same,inhibition,[9],18.5%
same,inhibition,[10],2.9%
COc1ccc(-c2nn3ncccc3c2-c2ccnc(Nc3ccc(F)c(F)c3)n2)cc1,inhibition,[1],4.2%
same,inhibition,[2],4.52%
same,inhibition,[3],6.05%
same,inhibition,[4],1.6%
same,inhibition,[5],4.42%
same,inhibition,[6],1.5%
same,inhibition,[7],8.64%
same,inhibition,[8],8.32%
same,inhibition,[9],7.08%
same,inhibition,[10],-2.71%
Nc1nccc(-c2c(-c3ccc(F)cc3)ncn2C2CCNCC2)n1,inhibition,[1],1.8% and 0.96%
same,inhibition,[2],0.82% and 0.07%
same,inhibition,[3],11% and 0.53%
same,inhibition,[4],-1.67% and 0.07%
same,inhibition,[5],-1.48% and 0.35%
same,inhibition,[6],-9% and 6.76%
same,inhibition,[7],-2.37% and 5.84%
same,inhibition,[8],-0.69% and 8.02%
same,inhibition,[9],37.4% and 47.1%
same,inhibition,[10],-1.45% and -0.58%
Cn1c(-c2nonc2N)nc2cnccc21,inhibition,[1],1.87%
same,inhibition,[2],-0.24%
same,inhibition,[3],7.16%
same,inhibition,[4],1.23%
same,inhibition,[5],0.93%
same,inhibition,[6],4.82%
same,inhibition,[7],8.47%
same,inhibition,[8],5.17%
same,inhibition,[9],-0.26%
same,inhibition,[10],1.34%
CCN1CCC(C(=O)Nc2n[nH]c3nnc(-c4cccc(F)c4F)cc23)CC1,inhibition,[1],0.25%
same,inhibition,[2],-0.6%
same,inhibition,[3],2.08%
same,inhibition,[4],0.03%
same,inhibition,[5],-0.34%
same,inhibition,[6],-3.64%
same,inhibition,[7],0.15%
same,inhibition,[8],-2.38%
same,inhibition,[9],-0.5%
same,inhibition,[10],0.48%
CN(C)CCNC(=O)Nc1ccc(N(C)c2ccnc(Nc3ccc(CS(C)(=O)=O)cc3)n2)cc1,inhibition,[1],2.68%
same,inhibition,[2],-0.48%
same,inhibition,[3],-1.2%
same,inhibition,[4],1.02%
same,inhibition,[5],0.33%
same,inhibition,[6],5.41%
same,inhibition,[7],31.9%
same,inhibition,[8],8.68%
same,inhibition,[9],13.6%
same,inhibition,[10],2.12%
COc1cc(N2CCN(C(C)C)CC2)ccc1Nc1nc(Nc2cccc(F)c2C(=O)O)c2cc[nH]c2n1,inhibition,[1],0.53%
same,inhibition,[2],1%
same,inhibition,[3],5.92%
same,inhibition,[4],1.35%
same,inhibition,[5],2.28%
same,inhibition,[6],2.77%
same,inhibition,[7],7.48%
same,inhibition,[8],5.27%
same,inhibition,[9],4.22%
same,inhibition,[10],4.45%
OCCCNc1nccc(-c2c(-c3ccc(F)cc3)nn3cc(C(F)(F)F)ccc23)n1,inhibition,[1],-0.96%
same,inhibition,[2],-0.81%
same,inhibition,[3],-0.18%
same,inhibition,[4],-0.21%
same,inhibition,[5],-1.07%
same,inhibition,[6],5.25%
same,inhibition,[7],6.5%
same,inhibition,[8],7.07%
same,inhibition,[9],16.9%
same,inhibition,[10],2.49%
Fc1cccc(COc2ccc(Nc3ncncc3C#Cc3ccccc3)cc2Cl)c1,inhibition,[1],1.48%
same,inhibition,[2],-0.8%
same,inhibition,[3],3.6%
same,inhibition,[4],2.08%
same,inhibition,[5],4.3%
same,inhibition,[6],3.74%
same,inhibition,[7],5.31%
same,inhibition,[8],9.03%
same,inhibition,[9],6.72%
same,inhibition,[10],5.15%
N#Cc1ccc2c(-c3ccnc(NC4CC4)n3)c(-c3ccc(F)cc3)nn2c1,inhibition,[1],0.72%
same,inhibition,[2],-0.27%
same,inhibition,[3],-0.29%
same,inhibition,[4],0.61%
same,inhibition,[5],-0.5%
same,inhibition,[6],4.86%
same,inhibition,[7],23.5%
same,inhibition,[8],24.1%
same,inhibition,[9],68.9%
same,inhibition,[10],1.15%
Nc1nonc1-c1nc2cnccc2n1C1CC1,inhibition,[1],11.3% and 9.18%
same,inhibition,[2],3.94% and 4.22%
same,inhibition,[3],30.6% and 32.5%
same,inhibition,[4],0.67% and 1.06%
same,inhibition,[5],-0.55% and 4.15%
same,inhibition,[6],6.64% and 2.66%
same,inhibition,[7],8.35% and 5.12%
same,inhibition,[8],0.75% and 5.71%
same,inhibition,[9],5.93% and 2.36%
same,inhibition,[10],7.96% and 1.98%
N#Cc1cccc(Nc2ncc(-c3ccccc3)o2)c1,inhibition,[1],0.47%
same,inhibition,[2],0.1%
same,inhibition,[3],2.79%
same,inhibition,[4],1.22%
same,inhibition,[5],2.58%
same,inhibition,[6],1.14%
same,inhibition,[7],4%
same,inhibition,[8],1.76%
same,inhibition,[9],4.74%
same,inhibition,[10],1.05%
CC1=C(C(=O)Nc2ccc3[nH]ncc3c2)C(c2ccc(F)cc2)N=C(c2ccc(C(F)(F)F)nc2)N1 (stereo not given),inhibition,[1],0.66%
same,inhibition,[2],0.08%
same,inhibition,[3],-1.05%
same,inhibition,[4],0.55%
same,inhibition,[5],0.22%
same,inhibition,[6],4.91%
same,inhibition,[7],4.39%
same,inhibition,[8],2.09%
same,inhibition,[9],4.41%
same,inhibition,[10],-0.16%
O=C(Nc1n[nH]c2nnc(-c3cccnc3)cc12)C1CC1,inhibition,[1],28.7%
same,inhibition,[2],26.8%
same,inhibition,[3],69.7%
same,inhibition,[4],0.13%
same,inhibition,[5],-0.19%
same,inhibition,[6],1.74%
same,inhibition,[7],5.12%
same,inhibition,[8],1.86%
same,inhibition,[9],-1.67%
same,inhibition,[10],0.25%
NC(=O)c1ccc2c(-c3ccnc(NCCCO)n3)c(-c3ccc(F)cc3)nn2c1,inhibition,[1],1.11%
same,inhibition,[2],-0.5%
same,inhibition,[3],-0.27%
same,inhibition,[4],1.47%
same,inhibition,[5],1.16%
same,inhibition,[6],3.64%
same,inhibition,[7],16%
same,inhibition,[8],9.22%
same,inhibition,[9],40.4%
same,inhibition,[10],4.13%
CN1CCN(Cc2ccc(-c3cc4ncnc(Nc5ccc(OCc6cccc(F)c6)c(Cl)c5)c4s3)o2)CC1,inhibition,[1],0.42% and 1.37%
same,inhibition,[2],-0.99% and -1.6%
same,inhibition,[3],0.95% and 2.39%
same,inhibition,[4],0.79% and 1.52%
same,inhibition,[5],0.84% and 3.86%
same,inhibition,[6],4.03% and 8.14%
same,inhibition,[7],12.8% and 15.9%
same,inhibition,[8],2.15% and 4.89%
same,inhibition,[9],1.94% and 9.4%
same,inhibition,[10],1.51% and 5%
COC(=O)Nc1nc2cc(Oc3ccc(NC(=O)Nc4ccccc4)cc3)ccc2[nH]1,inhibition,[1],0.64%
same,inhibition,[2],-0.27%
same,inhibition,[3],0.79%
same,inhibition,[4],1.73%
same,inhibition,[5],2.59%
same,inhibition,[6],1.17%
same,inhibition,[7],7.79%
same,inhibition,[8],1.28%
same,inhibition,[9],9.23%
same,inhibition,[10],-0.2%
COc1cc(N2CCN(C(C)C)CC2)ccc1Nc1nc(Nc2cccc3ncccc23)c2cc[nH]c2n1,inhibition,[1],0.36%
same,inhibition,[2],-0.71%
same,inhibition,[3],0.17%
same,inhibition,[4],0.21%
same,inhibition,[5],-0.62%
same,inhibition,[6],-2.95%
same,inhibition,[7],0.48%
same,inhibition,[8],-4.22%
same,inhibition,[9],3.12%
same,inhibition,[10],-0.11%

# Source: ChEMBL document CHEMBL1961873, “Compounds: GSK PKIS; Assays: Nanosyn kinase panel” (2012)
